Measured values taken from paper PMC4552634, “A New Set of Chemical Starting Points with Plasmodium falciparum Transmission-Blocking Potential for Antimalarial Drug Discovery” (PLoS ONE, 2015).
Like-named read-outs stand apart in the source and are kept apart here. About 3,200 (25%) of roughly 13,000 compounds showed an effect of 50% or more. This is one part of the list.

Test system: P. falciparum stage V gametocytes
Parameters: BacTiter-Glo ATP luminescence viability of purified stage V gametocytes in 384-well plates, per cent inhibition versus DMSO
Conditions: 48 h, 5 µM, inhibitor

Structure (SMILES)	% Inhibition [%]	% Inhibition (% Inhibition) [%]
Cc1ccccc1C1CCN(C2CCC(NC(=O)/C=C/c3c(F)ccc(F)c3F)CC2)CC1 (stereo not drawn) [TCMDC-133512]	-94.66	–
COc1c(Br)cc(Br)cc1C(C)=O [TCMDC-123841]	-7.365	–
Cc1cccc2[nH]c(-c3cccc(-c4ccc(NC(=O)c5cnc[nH]5)cc4)c3)nc12 [TCMDC-136937]	92.2	–
CCN(CC)CCN(Cc1ccc(-c2ccc(C(F)(F)F)cc2)cc1)C(=O)Cn1c(CCc2cccc(F)c2F)cc(=O)c(C)c1C [TCMDC-141148]	40.01	–
Cc1ccc([S+]([O-])Cc2ccc(Cl)cc2)cc1 (stereo not drawn) [TCMDC-131393]	8.887	–
NCCNc1ccnc2cc(Cl)ccc12 [TCMDC-125850]	23.17	–
C/C=C1\CN2CC[C@H]1C[C@H]2[C@H](O)c1ccnc2ccc(OC)cc12 [TCMDC-138074]	–	4.282
CC(Cc1ccc(NC(=O)[C@H](C)NCCc2cccc(Cl)c2)cc1)NCCc1cccc(Cl)c1 (stereo partly drawn) [TCMDC-139830]	21.29	–
O=C(Cc1cccc(Cl)c1)Nc1cccc(-c2c[nH]c3nc(Nc4cccc(OCc5ccccc5)c4)ncc23)c1 [TCMDC-134680]	-43.48	–
O=C(NCCCCN1CCN(c2cccc3c2OCCO3)CC1)c1ccc(NC(=O)c2cc(Cl)cc(Cl)c2)cc1 [TCMDC-138222]	-31.39	–
COc1ccc(Nc2nccc(NCCNC(=O)Nc3cc(C)ccc3C)n2)cc1 [TCMDC-133644]	-56.14	–
CC(=O)N(Cc1ccc(-c2ccc(CNCCc3ccccc3)cc2)cc1)C1CCN(Cc2ccccc2)CC1 [TCMDC-140530]	41.5	–
O=C(Nc1cccc(CN2CCCN(CC3CC3)CC2)c1)c1ccc(-c2ccccc2)cc1 [TCMDC-141846]	-26.45	–
COc1ccc2nc(C)cc(Nc3ccc(Oc4ccc5ccccc5c4)c(Cl)c3)c2c1 [TCMDC-124209]	-14.35	–
CC(CCON1C(N)=NC(N)=NC1(C)C)c1ccc(Cl)c(Cl)c1 (stereo not drawn) [TCMDC-123922]	56.56	–
O=C(Nc1ccc(Cl)cc1)Nc1cccc(-c2cc(CNCCc3ccccc3)oc2-c2ccncc2)c1 [TCMDC-135557]	-5.534	–
O=C(/C=C/c1ccc(Cl)cc1)NCCCCCN1CCN(C(=O)C=Cc2ccc(Cl)c(Cl)c2)CC1 [TCMDC-135914]	71.52	–
Cc1noc(C)c1-c1cccc(CNCc2cccc(-c3cccc(-c4nc5cc(F)ccc5[nH]4)c3)c2)c1.O=C(O)C(F)(F)F [TCMDC-133064]	-20.89	–
CN1CCN(c2nsc3ccc(-c4ccc(NC(=O)Nc5cc(C(F)(F)F)ccc5F)cc4)cc23)CC1 [TCMDC-133435]	89.92	–
CC1(C)N=C(NC(=O)Nc2ccc([N+](=O)[O-])cc2)N=C(N)N1OCc1cccc2ccccc12 [TCMDC-131582]	35.05	–
COc1cc(NC(=O)c2sc(-c3ccc(Cl)cc3)cc2NC(=O)CN2CCCC2)ccc1OCCN1CCCC1 [TCMDC-135381]	-9.57	–
COCCNCc1ccc(-c2ccccc2CNC2CCN(Cc3ccccc3)CC2)cc1 [TCMDC-140471]	43.38	–
O=C(NC1CCC(CN2CCC(c3c[nH]c4ccccc34)CC2)CC1)c1cc2cccc([N+](=O)[O-])c2[nH]1 (stereo not drawn) [TCMDC-139879]	95.83	–

Structure (SMILES)	% Inhibition [%]	% Inhibition (% Inhibition) [%]
CCCNCc1ccc(-c2ccc(CN(CCOC)C(=O)c3ccccc3)cc2)nc1 [TCMDC-141540]	44.11	–
O=C(/C=C/c1ccc(Cl)c(Cl)c1)NCCCN1CCC(c2c[nH]c3ccccc23)CC1 [TCMDC-139332]	45.36	–
O=C(/C=C/c1ccc(Cl)c(Cl)c1)NCCCCCN1CCC(NC(=S)Nc2ccc(F)cc2F)CC1 [TCMDC-135900]	33.5	–
CNC(=O)COc1cc(C)c(C2CCN(CCCCNC(=O)c3ccc(-c4ccc(C(F)(F)F)cc4)cc3)CC2)cc1C [TCMDC-138846]	42.45	–
NC1(C(=O)O)Cc2ccc(Cl)cc2C1 (stereo not drawn) [TCMDC-131768]	8.887	–
O=S(=O)(Nc1ccc(CCN2CCC(N3CCCCC3)CC2)cc1)c1ccc2ccccc2c1 [TCMDC-134079]	52.17	–
O=C(NC1CC1)c1ccc(N2CCN(Cc3ccc(Cl)cc3)CC2)nc1 [TCMDC-134579]	-1.025	–
CCCCN(CCCC)Cc1cc2ccccc2cc1O [TCMDC-137590]	-20.89	–
Cc1cc(NC(=O)c2cccs2)ccc1OC1CCN(Cc2ccc(C#N)cc2)C1 (stereo not drawn) [TCMDC-133960]	27	–
NC(=O)COc1cccc2c1CCN(CCN1CCC(NC(=O)c3ccc(-c4ccc(Cl)cc4)cc3)CC1)C2 [TCMDC-135479]	-28.95	–
Cc1ccc(CCOCCCCCNCC(O)c2cc(Cl)c(N)c(Cl)c2)cc1 (stereo not drawn) [TCMDC-132077]	0.6115	–
Cc1cc(C(=O)Nc2ccc(C)c(-c3nc(N(C(=O)c4ccc(F)c(C)c4)C4CCNCC4)nc4c3ccc(=O)n4-c3c(F)cccc3F)c2)ccc1F [TCMDC-135913]	55.46	–
CC(C(=O)NC1CCN(c2ccnc(Nc3ccc(F)cc3)n2)C1)c1ccc(Cl)cc1 (stereo not drawn) [TCMDC-133596]	19.11	–
CCNc1cc(C(=O)N[C@@H](Cc2ccccc2)[C@H](O)CNC23CCC(CC2)C3)cc(N2CCCCS2(=O)=O)c1 [TCMDC-135371]	58.44	–
Cn1c(=O)c2cc(C(=O)NCCCN3CCCCCC3)sc2c2ccccc21 [TCMDC-123889]	59.14	–
O=C(NCCCN(Cc1ccc(F)cc1)c1ccccn1)C(c1cc2ccccc2o1)N1CCN(C(c2ccccc2)c2ccccc2)CC1 (stereo not drawn) [TCMDC-141022]	15.04	–
CCCN1CCN(Cc2ccc(-c3ccc(-c4nc5ccccc5[nH]4)s3)cc2)CC1 [TCMDC-136767]	-1.011	–
CN(CCC(O)c1ccc(Cl)c(Cl)c1)CC1CC1C(=O)c1ccccc1 (stereo not drawn) [TCMDC-136791]	31.08	–
CC(=O)Nc1ccc2[nH]cc(C3CCN(CC4CCN(C(=O)/C=C/c5ccc(Cl)c(Cl)c5)CC4)CC3)c2c1 [TCMDC-139853]	21.75	–
O=C(Nc1cccc(-c2ccc(-c3nc4ccc(F)cc4[nH]3)cc2)c1)c1csnn1 [TCMDC-136900]	-0.6993	–
CC(=O)Nc1cccc(CNCc2ccc(-c3cnc(N4CCCC(c5ccccc5)C4)nc3)cc2)c1 (stereo not drawn) [TCMDC-133723]	-4.34	–
CC(C)C(=O)NC(c1ccc(N(C)C)cc1)c1cc(Cl)c2cccnc2c1O (stereo not drawn) [TCMDC-123643]	90.13	–
